The test system of assay [1] is Zika virus NS2B-NS3 protease (linked construct). The assay is described as follows: Primary screen NINDS Rhodamine qHTS for Zika virus inhibitors (AID 1347160). Also: nearly all actives have a fitted effect of over 55% in size. Also: potency is read from the fitted curve at half-maximal effect. As to activity change, negative = inhibition: % is scaled to controls: 0 for no effect and ±100 for the full control effect. An outline of the steps:
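Rhodamine110-peptide cleavage (1.5 µM substrate) by 25 nM linked NS2B-NS3 enzyme at pH 8.0 (Tris, Tween 20), after 15 min RT preincubation with compounds; 15-min fluorescence change normalized to controls and Hill-fitted.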
On the technique in general: qHTS replaces the single test concentration by a dilution series.

Assay [2] addresses Calcium and integrin-binding protein 1 (Homo sapiens) (UniProt Q99828). The assay is described as follows: Primary qHTS for Identification of Calcium Integrin Binding Protein 1 (CIB1) Competitor (AID 1508620).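 Also: GST tagged CIB1 binding a fluorescein labelled alphaIIb integrin peptide tracer; top concentration of the series differs between compounds; % is scaled to controls: 0 for no effect and ±100 for the full control effect.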 The method in brief:
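Fluorescence polarization competition: CIB1-GST (1 uM final) preincubated with compound 15 min at room temperature, then FITC-labeled alphaIIb peptide (100 nM final) added for another 15 min. Polarization read at Ex 480/Em 540.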

A short description of assay [3]: Primary qHTS for inhibitors of nuclear receptor binding SET domain protein 2 (NSD2) in an isogenic RCH-ACV NSD2 p.E1099K mutant (9B) (AID 1645876). Also: potency is read from the fitted curve at half-maximal effect; nearly all actives have a fitted effect of over 70% in size.
A short description of assay [4]: Primary qHTS for inhibitors of nuclear receptor binding SET domain protein 2 (NSD2) in an RCH-ACV wild type WT cells (2C) (AID 1645877). Also: potency is read from the fitted curve at half-maximal effect; nearly all actives have a fitted effect of over 70% in size.
The target in assay [5] is Glutathione peroxidase 1 (Homo sapiens) (UniProt P07203). The assay can be described thus: Primary qHTS Assay for Inhibitors of Recombinant Selenoprotein Glutathione Peroxidase 1 (GPX1) (AID 1845191). Also: nearly all actives have a fitted effect of over 65% in size. As to activity, negative = inhibition: % is scaled to controls: 0 for no effect and ±100 for the full control effect. An outline of the steps:
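GPX1 10 nM, GR 100 nM, GSH 1 mM, NADPH 0.5 mM, CHP 0.5 mM (final). 30-min cpd preincubation, RT. Ex340/Em450 read t=0, t=15 min.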

The target of assay [6] is Luciferin 4-monooxygenase (Photinus pyralis) (UniProt P08659). The assay can be described thus: Primary firefly luciferase (FLuc) qHTS assay for identification of artifact compounds. (AID 1845220). Also: nearly all actives have a fitted effect of over 60% in size.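 As to activity change, negative = inhibition: plate controls were DMSO vehicle for no effect and no enzyme for full effect.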 The method in brief: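 In this counter-screen for luciferase artifacts, test compounds met substrate (10 uM each luciferin and ATP) before 10 nM enzyme started the reaction. Light output was measured 5 min later.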

The nature of assay [7]: Primary fluorescence-based thiol-reactive (MSTI) qHTS assay for identification of artifact compounds. (AID 1845221). Also: nearly all actives have a fitted effect of over 65% in size. Also: potency is read from the fitted curve at half-maximal effect.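 As to activity change, negative = thiol reactive: thiol-reactive compounds lower the probe fluorescence signal.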 An outline of the steps: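 qHTS titration of compound; 4 uM MSTI, PBS pH 7.4, 2% DMSO; 1 h RT, dark; fluorescence 525/598 nm; normalized to Acetyl-MSTI and MSTI; 4-parameter Hill fit.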
Assay [8] relates to Nanoluciferase (engineered Oplophorus gracilirostris luciferase). The assay can be described thus: Primary Nanoluciferase (NLuc) qHTS assay for identification of artifact compounds. (AID 1845222).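 Also: NLuc secreted into diluted conditioned medium of S16 cells.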 An outline of the steps:
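Using secreted nanoluciferase in S16 culture medium (0.22 um filtered, 1:55 dilution), compounds were preincubated 15 min at RT. Signal was generated with Nano-Glo reagent (1:100) over 5 min.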

Assay [9] is described as follows: Primary redox qHTS assay for identification of artifact compounds. (AID 1845223).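 Also: 0% = DMSO and 100% = reference compound.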 The method in brief: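 Redox-cycling detection via DTT (250 uM final) oxidation coupled to Amplex Red (25 uM)/HRP (250 mU/mL) in HBSS. 15 min preincubation plus 30 min after DTT, room temperature. Ex/Em 525/598 nm; 4-parameter Hill fit against DMSO and 10 uM DA3003.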
Assay [10] relates to C33A. The assay is described as follows: Primary qHTS to identify gynecologic anti-cancer compounds using libraries of approved drugs and bioactive compounds (AID 1345084). Also: % is scaled to controls: 0 for no effect and ±100 for the full control effect; nearly all actives have a fitted effect of over 55% in size. As to conditions: Gynecologic cancer cell panel viability, ATPlite luminescence, 48 h; series mostly up to 57.5 µM. An outline of the steps:
(§1)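 Cells, 1,000 per well, were allowed to settle for 16 h at 37 C before compound addition. Five concentrations were tested for 48 h, and viability was read by ATPlite luminescence after 15 min at room temperature.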

Assay [11] deals with CAOV3. The description is as above. As to conditions: Gynecologic cancer cell panel viability, ATPlite luminescence, 48 h; series mostly up to 57.5 µM. An outline of the steps: as §1
For assay [12], the system named is CASKI. Described as above. As to conditions: Gynecologic cancer cell panel viability, ATPlite luminescence, 48 h; series mostly up to 57.5 µM. An outline of the steps:
as §1
Background: Cellular ATP, detected with luciferase, serves as a proxy for viable cell number.

Assay [13] concerns Es-2. Described as above. The conditions noted are these: Gynecologic cancer cell panel viability, ATPlite luminescence, 48 h; series mostly up to 57.5 µM. The method in brief: as §1
Assay [14] concerns Hek293T. The description is as above. The conditions noted are these: Gynecologic cancer cell panel viability, ATPlite luminescence, 48 h, control line for the selectivity index; series mostly up to 57.5 µM. The method in brief:
as §1

Assay [15] has as its system JEG-3. The description is as above. The conditions noted are these: Gynecologic cancer cell panel viability, ATPlite luminescence, 48 h; series mostly up to 57.5 µM. An outline of the steps:
as §1

The subject of assay [16] is OV90. Described as above. The conditions noted are these: Gynecologic cancer cell panel viability, ATPlite luminescence, 48 h; series mostly up to 57.5 µM. The method in brief:
as §1

The test system of assay [17] is Tov-21-G. The assay is described as above. The conditions noted are these: Gynecologic cancer cell panel viability, ATPlite luminescence, 48 h; series mostly up to 57.5 µM. An outline of the steps: as §1
Assay [18] deals with Tov112D. The assay is described as above. As to conditions: Gynecologic cancer cell panel viability, ATPlite luminescence, 48 h; series mostly up to 57.5 µM. An outline of the steps: as §1
The target of assay [19] is Phospholipid hydroperoxide glutathione peroxidase GPX4 (Homo sapiens) (UniProt P36969). The assay is described as follows: Primary qHTS Assay for Inhibitors of Recombinant Selenoprotein Glutathione Peroxidase 4 (GPX4) (AID 1845192). Also: % is scaled to controls: 0 for no effect and ±100 for the full control effect; nearly all actives have a fitted effect of over 65% in size. As to conditions: outcome: dose series up to 50 µM unless noted. An outline of the steps: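 qHTS, GR-coupled: GPX4 200 nM + cpd 30 min RT → GSH 1 mM, NADPH 0.5 mM, GR 100 nM → CHP 0.5 mM start; fluor 340/450 at t0 and t15 min; no-enzyme wells as control.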

For assay [20], the system named is HeLa. The assay is described as follows: Primary qHTS to identify gynecologic anti-cancer compounds using libraries of approved drugs and bioactive compounds (AID 1345084). Also: % is scaled to controls: 0 for no effect and ±100 for the full control effect; nearly all actives have a fitted effect of over 55% in size. The conditions noted are these: Gynecologic cancer cell panel viability, ATPlite luminescence, 48 h; series mostly up to 57.5 µM. An outline of the steps: as §1

Several values for one entry are separate records, joined by “and”; a condition that tells them apart may be missing. Identical values can stand only once. A number with no mark means an inactive call. Records with an inconclusive call do not appear. Activity calls are given as the source filed them. Calls follow the shape of the dose curve; as a rule, active = well fitted curve in the direction sought with a large enough effect; inconclusive = small, poorly fitted or top-dose-only effect, or another doubt; inactive = no such curve, though single readings can be large; an effect the other way counts as inactive or inconclusive.

Sequence of Phospholipid hydroperoxide glutathione peroxidase GPX4 (Homo sapiens) (P36969 whole entry, looked up): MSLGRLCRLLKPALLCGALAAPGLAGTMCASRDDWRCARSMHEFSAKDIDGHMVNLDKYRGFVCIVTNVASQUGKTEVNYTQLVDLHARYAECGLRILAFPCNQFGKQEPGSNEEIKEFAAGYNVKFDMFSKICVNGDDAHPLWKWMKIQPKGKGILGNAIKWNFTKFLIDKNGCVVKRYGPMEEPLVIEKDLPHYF
Sequence of Glutathione peroxidase 1 (Homo sapiens) (P07203 whole entry, looked up): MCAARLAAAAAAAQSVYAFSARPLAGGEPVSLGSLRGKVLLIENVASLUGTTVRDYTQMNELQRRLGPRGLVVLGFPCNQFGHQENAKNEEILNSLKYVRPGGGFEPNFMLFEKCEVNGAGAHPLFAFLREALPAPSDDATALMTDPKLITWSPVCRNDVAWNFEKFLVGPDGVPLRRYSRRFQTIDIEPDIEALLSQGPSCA
Sequence of Calcium and integrin-binding protein 1 (Homo sapiens) (Q99828 whole entry, looked up): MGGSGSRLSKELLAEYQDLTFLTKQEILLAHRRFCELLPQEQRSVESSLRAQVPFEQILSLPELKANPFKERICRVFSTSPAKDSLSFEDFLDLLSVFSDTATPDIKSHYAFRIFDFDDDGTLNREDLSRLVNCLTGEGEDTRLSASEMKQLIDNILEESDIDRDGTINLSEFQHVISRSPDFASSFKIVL

Consider `COc1ccc2c(c1)C[C@H](C(=O)Nc1ccc(-c3cn[nH]c3)cc1OCCN(C)C)CO2`, for which the Potency result in assay [1], in [5], in assay [6], in [7], in assay [8] and in [9] was “inactive” each time. Also, the Potency entry in assay [10], in assay [11], in assay [12], in assay [13], in [14] and in assay [15] was “inactive” throughout. The Potency entry in assay [16], in [17] and in assay [18] was “inactive” in each case. Moreover, the outcome in [2] was inactive. The Potency in assay [3] was 291 nM (active); in assay [4], 0.164 µM (active).

Regarding `C[C@@H]1COCCN1c1cc(C2(S(C)(=N)=O)CC2)nc(-c2ccnc3[nH]ccc23)n1` (stereo partly drawn), the outcome in assay [2] was inactive. Besides, the Potency was 662 nM (active) and 3.66 µM (active) in assay [3]; 662 nM (active) and 2.31 µM (active) in assay [4].

Consider `CC1(C)CC[C@]2(C(=O)OC3OC(CO)C(O)C(O)C3O)CC[C@]3(C)C(=CCC4[C@@]5(C)CC[C@H](OC6OC(C(=O)O)C(O)C(O)C6O)C(CO)(CO)C5CC[C@]43C)[C@@H]2C1` (stereo partly drawn), for which the Potency result in assay [1], in [5] and in assay [19] was “inactive” in each case. For the same compound, the Potency in [3] is 869 nM (active); in assay [4] it was 0.435 µM (active). In addition, in assay [6], the activity change, negative = inhibition was 0.233% [at 11.6 µM]. Further, in [7], the activity change, negative = thiol reactive was 84.5% [at 11.5 µM]. Also, in assay [8], the activity, negative = inhibition was -2.38% [at 11.6 µM]. Moreover, in assay [9], the redox activity (% of DA3003) is 7.5% [at 11.5 µM]. Moreover, the activity change, negative = cytotoxicity was -15.8% [at 11.6 µM] in assay [20]; -26.5% [at 11.6 µM] in [14]; -19.7% [at 11.6 µM] in assay [16]; -29.8% [at 11.6 µM] in assay [17]; -7.53% [at 11.6 µM] in assay [18].

As to `CC1CCC2C(C)(C)C(O)CCC2(C)C12Cc1c(O)cc3c(c1O2)CN(C(CCCN=C(N)N)C(=O)O)C3=O` (stereo not drawn), the Potency entry in [1], in [5], in assay [19], in [6], in assay [7] and in assay [8] was “inactive” each time. Besides, the Potency result in assay [9], in assay [10], in assay [12], in [13], in assay [20] and in assay [15] was “inactive” throughout. The Potency entry in assay [16] and in assay [17] was “inactive” each time. In assay [2], the result was inactive. Besides, the Potency in [4] was 8.93 µM (active).

`CC(=O)c1c(OCCN2CCCCC2)c(OCCC(C)c2ccc(F)cc2)c2oc(C)nc2c1C` (stereo not drawn): the Potency result in assay [1], in [5], in assay [19], in [6], in assay [7] and in assay [8] was “inactive” throughout. Besides, the Potency entry in assay [9], in assay [10], in assay [12], in assay [13], in [20] and in assay [15] was “inactive” throughout. For the same compound, the Potency entry in assay [16], in [17] and in assay [18] was “inactive” throughout. Also, the result in assay [2] was inactive.

Take `Cc1ccc(C(=O)N2CCN(c3ccc([N+](=O)[O-])cc3)CC2)cc1Cl`: the Potency entry in assay [1], in assay [5], in assay [6], in assay [7], in [8] and in assay [9] was “inactive” each time. For the same compound, the Potency entry in assay [10], in [11], in assay [12], in assay [13], in assay [20] and in [14] was “inactive” in each case. Besides, the Potency result in [15], in assay [16], in [17] and in [18] was “inactive” in each case. In addition, the result in assay [2] was inactive. Besides, the Potency in assay [3] is 12900 nM (active); in assay [4], 11.5 µM (active).

Take `O=C(NCc1ccc(Oc2ccccc2)cc1)c1nc(-c2cc(Br)c(O)c(Br)c2)no1`: the results for the Potency in [1], in [4] and in assay [7] were 2510 nM (active), 20.5 µM (active) and 423 nM (active), respectively. Also, the Potency entry in assay [5], in assay [19], in assay [6], in [8], in [10] and in assay [11] was “inactive” in each case. For the same compound, the Potency result in assay [12], in assay [13], in assay [20], in assay [14], in assay [15] and in assay [16] was “inactive” in each case. Further, the Potency entry in assay [17] and in assay [18] was “inactive” in each case.

Values taken from PubChem BioAssay (NCATS).
